# In PubChem BioAssay (NCATS):
# Assay: qHTS profiling of the MIPE4 collection as inhibitors of Plasmodium falciparum (HB3) proliferation (AID 743347)
# Details: P. falciparum HB3 in erythrocytes, SYBR Green DNA, 72 h; at 28.5 µM (top of the series) unless noted
# Excerpt: Plasmodium falciparum is a virulent malarial parasite that kills 1-2 million people worldwide each year. Transmitted by mosquitoes, the sporozoite form of the parasite enters the blood stream to infect hepatocytes, where they become merozoites that infect red blood cells (erythrocytes). Within erythrocytes, merozoites begin a […] cycle of growth and division, after which the parasite is released to infect new red blood cells. Gametocytes, which form within erythrocytes as well, circulate in the bloodstream and are ingested by the mosquito, thereby completing the life cycle. To profile malarial isolates for differential chemical responses and to identify inhibitors of malarial growth, an assay that measures P. falciparum growth and replication within erythrocytes was employed. This assay uses a DNA binding fluorescent dye (SYBR Green) to detect parasite DNA following cell lysis. Because mature erythrocytes lack DNA, only Plasmodium-derived DNA is detected.
# The SYBR Green viability assay was adapted from a method described previously (Plouffe et al., 2008). For screening 3 ul culture medium was dispensed into 1536 well black clear bottom plates (Aurora Biotechnologies) using a Multidrop Combi (Thermo Fisher Scientific Inc.), 23 nL compounds in DMSO were added by a pin tool (Kalypsys), and 5 ul of erythrocytes infected with P. falciparum (0.3% parasitemia, 2.5% hematocrit final concentration) were added. The plates were incubated at 37 C in a humidified incubator in 5% CO2 for 72 h, and 2 ul lysis buffer (20 mM Tris HCl, 10 mM EDTA, 0.16% saponin, 1.6% triton X, 10X SYBR Green I supplied as 10,000X […] by Invitrogen) was added to each well. The plates were mixed for 25 sec with gentle shaking and incubated overnight at room temperature in the dark. The following morning, fluorescence intensity at 485(14) nm excitation and 535(25) nm emission wavelengths was measured on an EnVision (Perkin Elmer) plate reader. Plate reads were normalized relative to the control inhibitor (0.29 uM artemisinin) and vehicle (DMSO) wells present on each plate and then corrected by an algorithm using vehicle-only control plates at the beginning and end of the compound plate stack.
row,Structure (SMILES),"growth, % of control"
1,O=C1C[C@@H](c2ccc(O)cc2)Oc2cc(O)cc(O)c21,5.63%
2,O=C(CCN1CCN(C(=O)OCc2cc(Cl)cc(Cl)c2)CC1)c1ccc2[nH]c(=O)oc2c1,105%
3,CCCCCNC(=O)N1CCC(CN(Cc2ccc(Cl)cc2)Cc2ccc([N+](=O)[O-])s2)C1 (stereo not given),55.8%
4,CC(C(=O)O)c1ccc(-c2ccccc2)c(F)c1 (stereo not given),96%
5,O=c1c(O)c(-c2ccc(O)cc2)oc2cc(O)cc(O)c12,19.7%
6,c1ccc2c(-c3cnn4cc(-c5ccc(N6CCNCC6)cc5)cnc34)ccnc2c1,5.81%
7,Cc1nc(N)sc1-c1ccnc(Nc2ccc(N3CCOCC3)cc2)n1,5.5%
8,O=c1cc(CN2CCOCC2)occ1OCCCCCSc1ccnc2cc(C(F)(F)F)ccc12,12.1%
9,NS(=O)(=O)c1cccc2c1C(=O)c1cccc(O)c1C2=O,2.61%
10,CC=CC[C@@H](C)C(=O)[C@H]1C(=O)N[C@@H](C(C)C)C(=O)N(C)CC(=O)N(C)[C@@H](CC(C)C)C(=O)N[C@@H](C(C)C)C(=O)N(C)[C@@H](CC(C)C)C(=O)N[C@@H](C)C(=O)N[C@H](C)C(=O)N(C)[C@@H](CC(C)C)C(=O)N(C)[C@@H](CC(C)C)C(=O)N(C)[C@@H](C(C)C)C(=O)N1C,103%
11,OC[C@H]1O[C@@H](Oc2cc(O)cc(C=Cc3ccc(O)cc3)c2)[C@H](O)[C@@H](O)[C@H]1O,83.3%
12,Cn1c(N2CCCCS2(=O)=O)nc(C(=O)NCc2ccc(F)cc2)c(O)c1=O,62.6%
13,CC[C@H]1OC(=O)[C@H](C)C(=O)[C@H](C)[C@@H](O[C@H]2O[C@H](C)C[C@H](N(C)C)[C@@H]2O)[C@](C)(OC)C[C@@H](C)C(=O)[C@H](C)[C@H]2N(CCCCn3cnc(-c4cccnc4)c3)C(=O)O[C@]12C,9.46%
14,COc1ccc(-n2c(C)c([N+](=O)[O-])c3ccc(O)cc32)cc1,34.7%
15,N[C@@]1(C(=O)O)CS(=O)(=O)[C@H]2[C@H](C(=O)O)[C@H]21,59.7%
16,Oc1ccc(C2=Cc3ccc(O)cc3OC2)cc1,24.6%
17,CC1(C)O[C@H]2C[C@@H]3[C@H]4CCC5=CC(=O)C=C[C@]5(C)[C@@]4(F)[C@@H](O)C[C@]3(C)[C@]2(C(=O)CO)O1,69%
18,O=C(O)C=Cc1ccc(O)c(O)c1,64.3%
19,COCCOC(=O)C1=C(C)NC2=C(C(=O)CC(c3ccccc3OC)C2)C1c1cccc(O)c1 (stereo not given),17.6%
20,CO[C@H]1C[C@@H]2CC[C@@H](C)[C@@](O)(O2)C(=O)C(=O)N2CCCC[C@@H]2C(=O)O[C@H]([C@H](C)C[C@@H]2CC[C@H](OCCO)[C@H](OC)C2)CC(=O)[C@H](C)C=C(C)[C@@H](O)[C@@H](OC)C(=O)[C@H](C)C[C@H](C)C=CC=CC=C1C,3.94%

row,Structure (SMILES),"growth, % of control"
1,CC(C)C(=O)Oc1ccc(CO)cc1[C@H](CCN(C(C)C)C(C)C)c1ccccc1,45.5%
2,NC[C@@H]1O[C@@H](O[C@H]2[C@@H](O)[C@H](O[C@@H]3[C@@H](O)[C@@H](N)C[C@H](N)[C@H]3O[C@H]3O[C@H](CN)[C@@H](O)[C@@H](O)[C@H]3N)O[C@H]2CO)[C@H](N)[C@@H](O)[C@@H]1O,99.6%
3,O=C(N[C@@H](c1ccccc1)[C@@H]1CCCCN1)c1cccc(C(F)(F)F)c1Cl,8.07%
4,CC[C@]1(O)C[C@@H]2CN(CCc3c([nH]c4ccccc34)[C@@](C(=O)OC)(c3cc4c(cc3OC)N(C=O)[C@@H]3C45CCN4CC=C[C@](CC)([C@H]45)[C@@H](OC(C)=O)[C@]3(O)C(=O)OC)C2)C1 (stereo not given in full),3.8%
5,C[C@H]1[C@H](NC(=O)C(=NOC(C)(C)C(=O)O)c2csc(N)n2)C(=O)N1S(=O)(=O)O,102%
6,C[C@@H](O)[C@H]1C(=O)N2C(C(=O)O)=C(S[C@@H]3CN[C@H](C(=O)N(C)C)C3)[C@H](C)[C@H]12,61.4% [at 9.64 µM]
7,COc1ccc(-c2nc(N3CCOCC3)c3sc(CN(C)c4ncc(C(=O)NO)cn4)cc3n2)cn1,2.4%
8,O=c1[nH]cnc2c1ncn2[C@H]1CC[C@@H](CO)O1,659%
9,CCC(=O)O[C@]1(C(=O)CO)CC[C@H]2[C@@H]3CCC4=CC(=O)CC[C@]4(C)[C@@H]3CC[C@@]21C,31%
10,COc1cc(O)c2c(c1)C(=O)c1cc(C)cc(O)c1C2=O,47.7% [at 9.64 µM]
11,O=c1c(-c2ccc(O)cc2)coc2cc(OC3O[C@H](CO)[C@H](O)[C@H](O)[C@H]3O)cc(O)c12 (stereo not given in full),54%
12,O=C1NC(=O)C(=Cc2ccc3c(c2)OC(F)(F)O3)S1,125%
13,N#CC(=C(N)Sc1ccccc1N)C(C#N)=C(N)Sc1ccccc1N,5.29%
14,NC1CCC(Nc2nc(Nc3ccc(C(=O)N4CCCCC4)cc3)c3ncn(-c4cccc(F)c4)c3n2)CC1 (stereo not given),71.8%
15,CCC(=O)NC[C@H](Cc1ccc(OCCc2nc(-c3ccccc3)oc2C)cc1)NC(C)=CC(=O)c1ccc(C(F)(F)F)cc1,9.04%
16,O=C(Nc1c(Cl)cncc1Cl)c1ccc(OC(F)F)c(OCC2CC2)c1,100%
17,CNC(=O)c1ccc2cc(C3(O)CCn4cncc43)ccc2c1 (stereo not given),55%
18,CO[C@@H](C(=O)N1Cc2[nH]nc(NC(=O)c3ccc(N4CCN(C)CC4)cc3)c2C1)c1ccccc1,3.96%
19,CN(C[C@@H]1COCCO1)S(=O)(=O)Nc1ccc2ccc3ncc(-c4cnn(C)c4)cc3c(=O)c2c1,7.9%
20,Cc1ccc(C(C)(O)c2nc3ccccc3s2)c(C)c1 (stereo not given),95.9%
